Measured values: PubChem BioAssay (NCATS)
Results filed as inconclusive are left out. Activity calls are given as the source filed them. The call rests on the fitted dose curve; in most records, active means well fitted curve in the direction sought with a large enough effect; inconclusive means small, poorly fitted or top-dose-only effect, or another doubt; inactive means no such curve, though single readings can be large; an effect the other way counts as inactive or inconclusive.

What was measured:
[1] = biological target: Glutathione peroxidase 1 (Homo sapiens) (UniProt P07203); experiment: Primary qHTS Assay for Inhibitors of Recombinant Selenoprotein Glutathione Peroxidase 1 (GPX1) (AID 1845191); conditions: recombinant GPX1, GR-coupled NADPH fluorescence, 15 min; series mostly up to 48.8 µM; further: nearly all actives have a fitted effect of over 65% in size; further: potency means the concentration at half of the fitted maximal effect; on activity, negative = inhibition: on the % scale 0 is the no-effect control and ±100 the full control effect
How it was run: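 GR-coupled assay: compounds preincubated 30 min at room temperature with GPX1, then reaction started with CHP; final 10 nM GPX1, 1 mM GSH, 0.5 mM CHP, 0.5 mM NADPH, 100 nM GR, 0.01% BSA, pH 7.5 Tris buffer. NADPH fluorescence (340/450 nm) read at 0 and 15 min.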

[2] = biological target: Phospholipid hydroperoxide glutathione peroxidase GPX4 (Homo sapiens) (UniProt P36969); experiment: Primary qHTS Assay for Inhibitors of Recombinant Selenoprotein Glutathione Peroxidase 4 (GPX4) (AID 1845192); conditions: recombinant GPX4, GR-coupled NADPH fluorescence, 15 min; series mostly up to 50 µM; further: nearly all actives have a fitted effect of over 65% in size; further: potency means the concentration at half of the fitted maximal effect; on activity change, negative = inhibition: on the % scale 0 is the no-effect control and ±100 the full control effect
How it was run: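 GR-coupled assay: recombinant GPX4 preincubated 30 min with compound at room temperature; final 200 nM GPX4, 1 mM GSH, 0.5 mM cumene hydroperoxide, 0.5 mM NADPH, 100 nM GR, 0.01% BSA, pH 7.5 Tris. NADPH fluorescence (340/450 nm) read at 0 and 15 min.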

[3] = Primary fluorescence-based thiol-reactive (MSTI) qHTS assay for identification of artifact compounds. (AID 1845221); conditions: MSTI thiol-reactivity probe, 1 h; series mostly up to 53.8 µM; further: nearly all actives have a fitted effect of over 65% in size; further: potency means the concentration at half of the fitted maximal effect;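 on activity change, negative = thiol reactive: thiol-reactive compounds lower the probe fluorescence signal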
How it was run: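 Compounds were incubated 1 h at room temperature in the dark with the MSTI probe (4 uM) in PBS pH 7.4, 2% DMSO. Signals were normalized between Acetyl-MSTI and MSTI.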

[4] = test system: Nanoluciferase (engineered Oplophorus gracilirostris luciferase); experiment: Primary Nanoluciferase (NLuc) qHTS assay for identification of artifact compounds. (AID 1845222); conditions: NLuc-conditioned medium, Nano-Glo luminescence, 5 min; series mostly up to 54.1 µM;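 further: 0% = DMSO and -100% = no enzyme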
How it was run: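 Diluted conditioned medium from NLuc-expressing S16 cells treated with compounds for 15 min at room temperature, then Nano-Glo substrate added; luminescence read after 5 min. Percent inhibition versus no-enzyme and DMSO controls fitted to 4-parameter Hill equation.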

[5] = biological target: Luciferin 4-monooxygenase (Photinus pyralis) (UniProt P08659); experiment: Primary firefly luciferase (FLuc) qHTS assay for identification of artifact compounds. (AID 1845220); conditions: purified firefly luciferase, luminescence, 5 min; series mostly up to 54.1 µM; further: nearly all actives have a fitted effect of over 60% in size;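 on activity change, negative = inhibition: plate controls were DMSO vehicle for no effect and no enzyme for full effect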
How it was run: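 D-luciferin and ATP (10 uM each, final) in Tris acetate buffer pH 7.6 were incubated with compounds for 15 min at room temperature. The reaction was started with 10 nM Photinus pyralis luciferase and luminescence read after 5 min. Percent inhibition was fitted to a 4-parameter Hill equation.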

Phospholipid hydroperoxide glutathione peroxidase GPX4 (Homo sapiens), sequence (P36969 whole entry, looked up): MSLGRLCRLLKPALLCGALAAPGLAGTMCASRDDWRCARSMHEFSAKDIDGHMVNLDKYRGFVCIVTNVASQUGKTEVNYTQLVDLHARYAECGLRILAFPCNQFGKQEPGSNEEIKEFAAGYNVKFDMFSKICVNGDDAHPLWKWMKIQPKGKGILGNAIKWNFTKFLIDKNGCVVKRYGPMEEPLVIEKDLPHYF
Glutathione peroxidase 1 (Homo sapiens), sequence (P07203 whole entry, looked up): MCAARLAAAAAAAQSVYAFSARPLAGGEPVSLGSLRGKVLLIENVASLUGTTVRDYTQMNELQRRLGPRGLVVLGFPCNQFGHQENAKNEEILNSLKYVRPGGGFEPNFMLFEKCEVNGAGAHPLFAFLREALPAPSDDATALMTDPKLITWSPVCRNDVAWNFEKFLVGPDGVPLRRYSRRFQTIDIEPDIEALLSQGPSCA

CCCC1=CC2=C(CO1)C(=O)C(C)(OC(=O)c1c(C)cc(OC)cc1O)C(O)C2 (centres undefined)
inactive: Potency [1] | Potency [2] | Potency [3] | Potency [4]

OC[C@H]1O[C@@H](Oc2cc(O)cc(-c3cc4ccc(O)cc4o3)c2)[C@H](O)[C@@H](O)[C@@H]1O
inactive: Potency [1] | Potency [4]
active: Potency [2] 8.81 µM | Potency [3] 5.19 µM

O=C1C[C@@H](c2ccc(O)cc2)Oc2cc(O)ccc21
inactive: Potency [1] | Potency [2] | Potency [3] | Potency [4]

CC1=CC(=O)CC(C)(C)C1(O)CCC(C)O (centres undefined)
inactive: Potency [1] | Potency [2] | Potency [4]

O=C1NC(=Nc2ccccc2F)S/C1=C\c1ccc(C(=O)O)cc1
inactive: Potency [1] | Potency [2] | Potency [3] | Potency [4]

CC1CC(O)CC(C)(C)C1(O)CCO (centres undefined)
inactive: Potency [1] | Potency [2] | Potency [3] | Potency [4]

CC1CCC2C(C)(C)C(O)CCC2(C)C12Cc1c(O)cc3c(c1O2)C(N)=NC3 (centres undefined)
inactive: Potency [1] | Potency [2] | Potency [3] | Potency [4]

CCC(C)/C=C(C)/C=C/C1=CC2=C(Cl)C(=O)C(C)(OC(C)=O)C(=O)C2=CN1CCCC(=O)O (centres undefined)
active: Potency [3] 0.367 µM
inactive: Potency [1] | Potency [2] | Potency [4]

O=C(/C=C/c1ccccc1)OCC1=CC[C@@H]2C(C(=O)O)=CO[C@@H](O[C@@H]3O[C@H](CO)[C@@H](O)[C@H](O)[C@H]3O)[C@H]12
inactive: Potency [1] | Potency [2] | Potency [3] | Potency [4]

NC(Cc1c[nH]c2ccccc12)C(=O)NC(CCC(=O)O)C(=O)O (centres undefined)
inactive: Potency [1] | Potency [2] | Potency [3] | Potency [4]

OCC1OC(Oc2cc(O)c3c(c2)OC(c2ccc(O)cc2)C(O)C3)C(O)C1O (centres undefined)
inactive: Potency [1] | Potency [2] | Potency [3] | Potency [4]

CO[C@@H]1CC[C@H](OC[C@]2(COC(=O)c3ccc(C)[nH]3)[C@H](OC(C)=O)CC[C@@]3(C)[C@@H]4CC=C(C)[C@@H](C5=C(O)C(=O)OC5O)[C@]4(C)CC[C@@H]32)O[C@H]1C (some centres undefined)
inactive: Potency [1] | Potency [2] | Potency [4]

CCC/C=C/C(=O)O[C@H]1CC(C)(C)CC2[C@]13[C@H](O)O[C@@]21CCC2[C@@]4(C)CC[C@H](O[C@@H]5O[C@H](C(=O)O)[C@@H](O)[C@H](O[C@@H]6O[C@H](CO)[C@H](O)[C@H](O)[C@H]6O[C@@H]6O[C@@H](C)[C@H](O)[C@@H](O)[C@H]6O[C@@H]6OC[C@](O)(CO)[C@H]6O)[C@H]5O[C@@H]5O[C@H](CO)[C@H](O)[C@H](O)[C@H]5O)C(C)(C)C4CC[C@@]2(C)[C@]1(C)C[C@H]3OC(C)=O (some centres undefined)
inactive: outcome [1] inactive [at 9.52 µM] | activity change, negative = inhibition [2] -8.75% [at 9.73 µM] | activity change, negative = thiol reactive [3] 179% [at 11.5 µM] | activity, negative = inhibition [4] 4.57% [at 11.6 µM]

O=C(/C=C/c1ccc(O)cc1)O[C@H]1[C@@H]2C=CO[C@@H](O[C@@H]3O[C@H](CO)[C@@H](O)[C@H](O)[C@H]3O)[C@@H]2[C@@]2(CO)O[C@@H]12
inactive: Potency [1] | Potency [2] | Potency [4]

CO[C@@H]1COCC[C@@H]1N[C@@H]1CC[C@@](C(=O)N2CCc3ncc(C(F)(F)F)cc3C2)(C(C)C)C1
inactive: Potency [1] | Potency [2] | Potency [3] | Potency [4]

C[C@@H]1CCC2C(C)(C)[C@H](O)CC[C@]2(C)[C@@]12Cc1c(O)cc3c(c1O2)CN(CCO)C3=O (some centres undefined)
inactive: Potency [1] | Potency [2] | Potency [3] | Potency [4]

Cc1ccc2c(c1)C=Cc1cc(C)ccc1C2c1cn(Cc2ccc(C(=O)Nc3nn[nH]n3)o2)c(=O)[nH]c1=S
inactive: Potency [2] | Potency [5] | Potency [3] | Potency [4]

CN(C)c1cccc(-c2c3c(=O)n(-c4ccccc4Cl)[nH]c3cc(=O)n2C)c1
inactive: Potency [1] | Potency [5] | Potency [4]
active: Potency [3] 1.89 µM

COC(=O)C1=C(C#N)NC(C)=C(C(=O)OC(C)C)C1c1cccc([N+](=O)[O-])c1 (centres undefined)
inactive: Potency [2]

NCc1c[nH]c(=S)n1C1CCc2c(F)cc(F)cc2C1 (centres undefined)
inactive: Potency [5] | Potency [4]
active: Potency [1] 22.7 µM

O=C(O)C[C@H]1CCC(=O)[C@@H]1C/C=C\CCOC1OC(CO)C(O)C(O)C1O (some centres undefined)
active: Potency [3] 7.36 µM
inactive: Potency [2] | Potency [5] | Potency [4]

CCOC(=O)[C@H](CCc1ccccc1)N[C@@H](C)C(=O)N1C2CCCCC2C[C@H]1C(=O)O (some centres undefined)
inactive: Potency [2] | Potency [5] | Potency [3] | Potency [4]

CC1C/C=C/C=C\CCCCC(O)C/C=C/C(=O)O1 (centres undefined)
inactive: Potency [2] | Potency [5] | Potency [3] | Potency [4]

C=C1CC23CC1(O)CCC2C1=CC2OC(=O)C(C)(C2O)C1C3C(=O)O (centres undefined)
inactive: Potency [2] | Potency [5] | Potency [3] | Potency [4]
